MRP resist rev = MRP-mediated drug resistance reversal; H69AR cells + 2 uM doxorubicin, CellTiter-Glo, 72 h; differential viability (reversal), % at 10 µM; 0.04% of 85,000 active; AID 602;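 active = viability drop by adding the cancer drug above about 55%, with treated viability meeting a 40% cutoff, limit read from the data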;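 note: larger differential means the compound sensitizes cells more to doxorubicin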
ERa SRC1 pot = ER-alpha (human) coactivator binding potentiation; coactivator binding (% of control), % at 25.6 µM; 1.3% of 86,000 active; TR-FRET ERalpha-LBD/SRC-Cy5 coactivator binding, 2 h; 100 = basal binding, no effect; AID 639; P03372; in the data active = activity above about 200%;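 note: binding measured in presence of low estradiol as agonist stimulus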
Smad3 FoxH1 inh = Smad3 (human) transcription factor binding inhibition. TR-FRET Smad3/Dy647-FoxH1 peptide binding, europium anti-His. inhibition, % at 25 µM. 0.29% of 88,000 active;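 active = compounds that reduce the energy-transfer binding signal between the protein and its labelled peptide by more than half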
ERa SRC1 inh = blocks coactivator binding to human estrogen receptor alpha | TR-FRET ER-alpha LBD / SRC-1 peptide, estradiol-bound | AID 629 | P03372 | 1.7% of 86,000 active | inhibition, % at 25.6 µM; in the data active = inhibition above about 50%
ERb coact inh = ER-beta (human) coactivator binding inhibition | TR-FRET ER-beta LBD / SRC1-Cy5 peptide binding; receptor agonist-loaded with 1 µM estradiol | inhibition, % at 25.6 µM | 1.3% of 86,000 active | AID 633;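 active = compounds whose percent inhibition of the receptor-coactivator binding signal exceeds about 50% in the single-dose screen, limit read from the data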
Target sequence (Q92731 whole entry, looked up, the tested form may be a part): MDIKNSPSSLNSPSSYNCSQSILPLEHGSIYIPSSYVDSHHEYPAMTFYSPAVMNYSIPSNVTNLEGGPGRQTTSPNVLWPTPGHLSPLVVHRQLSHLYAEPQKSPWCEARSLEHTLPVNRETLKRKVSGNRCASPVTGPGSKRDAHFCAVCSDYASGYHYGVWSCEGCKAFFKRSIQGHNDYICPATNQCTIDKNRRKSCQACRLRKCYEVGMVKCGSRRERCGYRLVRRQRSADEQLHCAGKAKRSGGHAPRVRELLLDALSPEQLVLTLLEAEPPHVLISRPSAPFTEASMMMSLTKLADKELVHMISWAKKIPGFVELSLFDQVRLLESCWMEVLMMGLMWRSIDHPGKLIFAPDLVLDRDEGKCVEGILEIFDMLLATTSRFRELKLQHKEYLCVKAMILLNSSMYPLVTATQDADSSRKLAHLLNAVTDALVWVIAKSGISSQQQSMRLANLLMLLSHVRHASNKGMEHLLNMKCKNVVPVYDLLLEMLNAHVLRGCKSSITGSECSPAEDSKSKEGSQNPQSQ
MRP-1 activ = MRP-1 activation; H69AR cells + doxorubicin, viability rescue, CellTiter-Glo; viability increase, % at 10 µM; 0.61% of 140,000 active;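 active = viability gain under doxorubicin at or above a set limit, the compound median plus 3 SD, cut at about 4.7% in these data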;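 note: MRP-1 overexpressing cells given doxorubicin 25 µM after compound pretreatment; 18-22 h compound pretreatment then 72 h with doxorubicin before readout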
Large screens that a line does not name were inactive; [ ] = another dose, or the depositor's remark. Rows were chosen to be rich in hits. Some 2.8% of all compounds tested hit in one or more screens of this group.

O=C(Cn1ncn2c(cc3ccccc32)c1=O)NCCC1=CCCCC1	none
CN(C)c1ccc(NC(=O)c2cc3c(=O)n4ccccc4nc3n2C)cc1	ERa SRC1 inh 100.2[fluorescence artefact?], ERb coact inh 93.1[fluorescence artefact?] (no result: MRP-1 activ)
COc1ccc(-c2cc(C(F)(F)F)n3ncc(C(=O)NCc4ccco4)c3n2)cc1	ERa SRC1 inh 59, ERb coact inh 50[fluorescence artefact?]
O=C(NC1CCCC1)c1cnn2c(C(F)(F)F)cc(-c3ccc4c(c3)OCO4)nc12	ERa SRC1 inh 60[fluorescence artefact?]
CC(=O)c1c(C)[nH]c(C(=O)OCC(=O)N2CCc3ccccc32)c1C	ERa SRC1 pot 229.0
COc1cccc(OCC(=O)Nc2c(C(=O)Nc3ccc(OC)cc3OC)oc3ccccc23)c1	ERa SRC1 pot 219.8[fluorescence artefact?], ERa SRC1 inh 72.9[fluorescence artefact?], ERb coact inh 50.1[fluorescence artefact?] (no result: MRP-1 activ)
CC(NS(=O)(=O)c1ccc(Cl)cc1)C(=O)NCc1ccco1 (stereo not given)	none
O=c1[nH]c2cc3c(cc2cc1C(c1nnnn1C1CCCCC1)N1CCSCC1)OCCO3 (stereo not given)	ERa SRC1 pot 253.6[fluorescence artefact?]
COc1ccc(OC)c(NC(=O)C2CCCN2C(=O)C2CCC(C)CC2)c1 (stereo not given)	ERa SRC1 inh 91[fluorescence artefact?]
CCOC(=O)c1[nH]c2c(c1C)C(=O)CC(c1ccco1)C2 (stereo not given)	ERa SRC1 inh 65, ERb coact inh 56[fluorescence artefact?]
COc1cc(Cl)c(C)cc1NC(=O)COC(=O)c1cnc(C)cn1	none
Cc1ccc(-n2c(SCC3CCCCO3)nnc2-c2ccco2)cc1 (stereo not given)	none
CCCc1nnc(NC(=O)c2c(O)c3cccc4c3n(c2=O)CCC4)s1	ERb coact inh 56.1[fluorescence artefact?] (no result: MRP-1 activ)
CCCCc1ccc(NC(=O)c2c(C)noc2C)cc1	MRP-1 activ 8.7
Cc1nc2ccccc2n1C(=O)c1ccccc1[N+](=O)[O-]	none (no result: MRP resist rev, ERa SRC1 pot, Smad3 FoxH1 inh, ERa SRC1 inh, ERb coact inh)
Cc1ccc(-n2nnnc2SCC(=O)Nc2sccc2C#N)cc1	none (no result: MRP resist rev, ERa SRC1 pot, Smad3 FoxH1 inh, ERa SRC1 inh, ERb coact inh)
Cc1nc(-c2ccc(O)c(O)c2)cs1	ERb coact inh 58.8
Cc1cc(NC(=O)CSc2nnc(-c3ccc4c(c3)OCCO4)o2)no1	ERa SRC1 pot 327[fluorescence artefact?]
O=CN1CCN(C[C@H](O)CN2CCCCC2)CC1	none (no result: MRP resist rev, ERa SRC1 pot, ERa SRC1 inh, ERb coact inh, MRP-1 activ)
c1cc(CSc2ncnc3nc[nH]c23)ccn1	none (no result: MRP resist rev, ERa SRC1 pot, ERa SRC1 inh, ERb coact inh, MRP-1 activ)
COCCNc1oc(-c2ccccc2Cl)nc1C#N	none
CCOc1ccc(OCC)c(NC(=O)c2[nH]c(C)c(C(C)=O)c2C)c1	ERa SRC1 pot 249.2[fluorescence artefact?], ERa SRC1 inh 54.1[fluorescence artefact?]
CC(C)Cn1c(N)c(C(=O)COC(=O)c2cc(-c3ccco3)nc3ccccc23)c(=O)n(C)c1=O	ERa SRC1 inh 91.1[fluorescence artefact?], ERb coact inh 80.4[fluorescence artefact?]
O=C(O)CNCCc1ccccc1	none (no result: MRP resist rev, ERa SRC1 pot, ERa SRC1 inh, ERb coact inh, MRP-1 activ)
Cc1ccc(C(C)C)c(OCC(=O)OCc2c(C)noc2C)c1	ERb coact inh 51[fluorescence artefact?]
O=C(Nc1ccc(F)cc1)N1CCOCC1	none
CCN1C/C(=C/c2cccc([N+](=O)[O-])c2)C(=O)/C(=C/c2cccc([N+](=O)[O-])c2)C1	none (no result: MRP resist rev, ERa SRC1 pot, Smad3 FoxH1 inh, ERa SRC1 inh, ERb coact inh)
NCCOC[C@H](N)C(=O)O	none (no result: MRP resist rev, ERa SRC1 pot, ERa SRC1 inh, ERb coact inh, MRP-1 activ)
COc1ccc(NC(=O)Cn2nnc(-c3ccccc3F)n2)cc1	none
c1ccc(CSc2nnc(SCc3ccccn3)s2)nc1	none
O=C(O)c1[nH]c2c([N+](=O)[O-])cc([N+](=O)[O-])cc2c1C(=O)O	none (no result: MRP resist rev, ERa SRC1 pot, ERa SRC1 inh, ERb coact inh, MRP-1 activ)
CCc1nnc2n1N=C(c1ccc(-c3ccc(Cl)cc3Cl)o1)CS2	none (no result: MRP-1 activ)
CC1(C)CC(=O)C=C(NC2CCCCCC2)C1	none
NC1=C(O)C(=O)[C@H](c2c[nH]c3ccc(OCc4ccccc4)cc23)O1	none (no result: MRP resist rev, ERa SRC1 pot, ERa SRC1 inh, ERb coact inh, MRP-1 activ)
O=C(Nc1cnc2ccccn2c1=O)c1ccc(F)cc1	ERb coact inh 64.9
O=C(CSc1ccc(Cl)cc1)c1ccco1	ERa SRC1 inh 80.4[fluorescence artefact?], ERb coact inh 80.6
CCn1cc(-c2cc(C(F)(F)F)n3nc(C(=O)O)cc3n2)c(C)n1	ERa SRC1 inh 64[fluorescence artefact?], ERb coact inh 75[fluorescence artefact?]
COc1cc(/C=N/NC(=O)C23CC4CC(CC(C4)C2)C3)cc(Br)c1O	MRP-1 activ 13.7 (no result: MRP resist rev, ERa SRC1 pot, Smad3 FoxH1 inh, ERa SRC1 inh, ERb coact inh)
COc1ccc(-c2cn(/N=C/c3ccc(Cl)cc3Cl)c(N)n2)cc1	none
CCOCC(=O)Nc1c(C(=O)Nc2ccc(OC)cc2OC)oc2ccccc12	none
Cc1cc(C)cc(OCC(=O)Nc2nonc2NC(=O)COc2cc(C)cc(C)c2)c1	ERa SRC1 inh 82.0[fluorescence artefact?]

From PubChem
